Hits are enriched below; roughly 18% of the tested compounds scored in any of these assays.
VDR inh: inhibitors of human vitamin D receptor. 400,000 compounds, 0.93% hits. P11473. AID 504847. VDR-SRC2-3 peptide fluorescence polarization, 2 h. Potency, µM, usual class: inhibitors
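Measured by FP: displacement of SRC2-3 coactivator peptide from VDR by library compounds, following a two-hour ambient incubation.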
KAT2A inh: blocks human GCN5L2 histone acetyltransferase. Q92830. GCN5L2 HAT assay, ThioGlo1 CoA-SH fluorescence. Potency, µM (series often up to 58.9 µM), most hits filed as inhibitors. 390,000 compounds, 0.21% hits
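Compounds, pin-transferred from DMSO stocks, meet 20nM GCN5L2 for 15 min before the reaction begins with H3(1-25) peptide (75uM) and acetyl-CoA (70uM). Thiol-reactive ThioGlo1 reports CoA release over 20 min at room temperature.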
TDP1 block: blocks human tyrosyl-DNA phosphodiesterase 1 | 350,000 compounds, 0.28% hits | Potency, µM (doses to about 130 µM), most hits filed as inhibitors | recombinant TDP1, AlphaScreen DNA substrate cleavage | Q9NUW8 | AID 485290; also: nearly all actives have a fitted effect of over 40% in size
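Enzyme-compound mixtures sat 15 min at room temperature, followed by a 5 min reaction with 15 nM final substrate and 10 min with AlphaScreen beads. Recombinant human Tdp1 was used at 1 nM final.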
PLK1 PBD block: PLK1 (human) polo-box domain binding inhibition; Potency, µM, most hits filed as inhibitors; P53350; Plk1 PBD binding of FITC phosphopeptide, fluorescence polarization; AID 720504; 360,000 compounds, 2.8% hits; also: series mostly up to about 57 µM; nearly all actives have a fitted effect of over 65% in size
Target sequence (P53350 whole entry, looked up, the tested form may be a part): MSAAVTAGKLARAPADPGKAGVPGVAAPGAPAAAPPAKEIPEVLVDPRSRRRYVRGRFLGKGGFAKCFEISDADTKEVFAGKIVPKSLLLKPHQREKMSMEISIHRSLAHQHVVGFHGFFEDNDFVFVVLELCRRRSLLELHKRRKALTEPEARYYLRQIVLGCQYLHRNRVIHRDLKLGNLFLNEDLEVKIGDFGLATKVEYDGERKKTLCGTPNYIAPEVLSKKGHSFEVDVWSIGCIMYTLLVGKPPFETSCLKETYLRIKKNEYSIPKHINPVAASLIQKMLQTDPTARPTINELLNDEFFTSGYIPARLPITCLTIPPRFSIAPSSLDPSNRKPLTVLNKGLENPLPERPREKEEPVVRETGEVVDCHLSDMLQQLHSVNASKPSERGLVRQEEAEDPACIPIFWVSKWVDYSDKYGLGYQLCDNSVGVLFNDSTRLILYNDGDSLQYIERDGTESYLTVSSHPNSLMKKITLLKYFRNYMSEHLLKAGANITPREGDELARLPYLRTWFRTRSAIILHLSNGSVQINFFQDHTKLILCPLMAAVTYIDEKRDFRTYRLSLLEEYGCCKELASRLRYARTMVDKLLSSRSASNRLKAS
DT40 TDP1 CPT: DT40-hTDP1 cell growth loss with CPT; chicken DT40 Tdp1-/-;hTDP1 cells + 20 nM CPT, ATP luminescence, 48 h; Potency, µM (doses to about 46.2 µM), hits mostly inhibitors; 420,000 compounds, 12% hits; also: nearly all actives have a fitted effect of over 55% in size
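Chicken DT40 Tdp1-/- cells stably complemented with human TDP1 were seeded at 400 cells/well in medium containing 20 nM camptothecin, exposed to pin-transferred compounds, and grown at 37 °C for at least 48 hr. Viability was read as ATP luminescence.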
TDP1 cell noCPT: qHTS for Inhibitors of human tyrosyl-DNA phosphodiesterase 1 (TDP1): qHTS in cells in absence of CPT. DT40 Tdp1-/- hTDP1 cells, no CPT, ATP luminescence, 48 h. Potency, µM (series often up to 46.2 µM), most hits filed as inhibitors. 420,000 compounds, 15% hits. AID 686978, 2013; also: nearly all actives have a fitted effect of over 55% in size
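Chicken DT40 Tdp1-/- cells complemented with human TDP1, screened without camptothecin (DMSO vehicle only), 400 cells/well. Compounds pin-transferred, cells incubated at 37 °C for at least 48 hr. Growth read as ATP-dependent luminescence (CellTiter-Glo, 30 min at RT).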
Numbers stand for hits; n = inactive; u = inconclusive; x = no result given; ! = not active in a repeat; [ ] = remark or other dose. Calls follow the shape of the dose curve; as a rule, active = well fitted curve in the direction sought with a large enough effect; inconclusive = small, poorly fitted or top-dose-only effect, or another doubt; inactive = no such curve, though single readings can be large; an effect the other way counts as inactive or inconclusive.

SMILES	VDR inh	KAT2A inh	TDP1 block	PLK1 PBD block	DT40 TDP1 CPT	TDP1 cell noCPT
CCc1nn(CC(=O)Nc2ccc(NC(C)=O)cc2)c(=O)c2cc3sccc3n12	n	n	n	x	n	n
CN=C1S/C(=C\c2ccc(N3CCOCC3)c(F)c2)C(=O)N1C	n	n	n	n	u	15µM
N#Cc1ccc(CSc2nc3c(c(=O)[nH]2)CCCC3)cc1	n	n	n	x	u	u
CC1CCN(S(=O)(=O)N2CCC(C(=O)NC(C)c3ccccc3)CC2)CC1 (configuration not stated)	x	x	x	n	10µM	u
CCc1ccc(CNC(=O)CCCn2c(=O)c3cccn3c3cccnc32)cc1	n	n	n	n	16µM	u
CCN(CC)C(=O)c1sc2c(c1C)c(=O)n(-c1ccccc1)c(=O)n2CC(=O)N(CC)c1cccc(C)c1	n	n	n	x	u	n
Cc1cccc(CCNC(=O)c2ccc3c(c2)N(Cc2ccccc2F)C(=O)c2ccccc2S3)c1	n	n	n	x	n	u
CCN(CC)c1ccc(-n2nc3cc(C)c(NC(=O)c4ccccc4C)cc3n2)c(C)c1	n	u	n	x	16µM	21µM
S=c1[nH]nc(C2CCCCC2)n1/N=C/c1ccccc1Br	n	n	x	12µM	n	n
CCOC(=O)N1CCN(C(=O)CN(Cc2ccc(Cl)cc2)S(=O)(=O)c2ccc(C)cc2)CC1	n	n[0.501 µM]	n	n	16µM	u
Cc1ccc(C(=O)CC2(O)C(=O)N(Cc3ccc4c(c3)OCO4)c3ccccc32)cc1 (configuration not stated)	n	n	n	n	u	u
COC(=O)/C(=C(O)\C=C\c1ccccc1[N+](=O)[O-])c1nc2ccccc2[nH]1	n	n	n[0.0935 µM]	n	12µM	15µM
Cc1cc(C)cc(NC(=O)CSc2nnc(CNC(=O)c3ccco3)n2C)c1	n	n	n	n	u	29.1µM
CCOC(=O)n1c(=O)oc2ccc(Cl)cc21	n	n	n	n	n	n
O=C(Nc1ccc(Oc2c(F)c(F)c(F)c(F)c2F)cc1)OC1CCN2Cc3ccccc3N=C12 (configuration not stated)	n	n	n	n	5.2µM	2.3µM
CCc1ccc(OCC(=O)Nc2ccc3c(c2)c2ccccc2n3CC)cc1	n	n	n	x	u	n
O=C(CC(=O)NC1CCCCC1)N/N=C/c1ccccc1F	x	n	n	x	x	x
CCCCNC(=O)C1(C)CCCCN1C(=O)c1cc2ccccc2s1 (configuration not stated)	x	x	x	n	8.2µM	15µM
NC(=O)C1(Nc2ccc(-c3ccc(Br)cc3)cc2)CCCC1	n	x	x	n	n	u
O=C(COC(=O)c1n[nH]c(=O)c2ccccc12)c1ccccc1	n	n	n	n	n	u
Cn1c(N)c(C(=O)COC(=O)C2(c3ccc(Cl)cc3)CCCC2)c(=O)n(C)c1=O	n	n	n	3µM	15µM	12µM
COc1ccc(-c2cc(C(=O)Nc3cccnc3)no2)cc1OC	n	n	n	n	n	n
CN(C)S(=O)(=O)c1cccc(C(=O)Nc2ccccc2C(=O)NC2CC2)c1	u	n	n	n	n	u
COc1nc(Nc2ccccc2F)nc(OC)n1	n	n	x	n	n	n
O=C(Nc1nnc([C@H]2C[C@H](O)[C@@H](CO)O2)s1)Nc1ccccc1F	x	x	x	n	n	n
O=[N+]([O-])c1ccc(-c2nnc(-c3ccccc3)c(NCCCO)n2)cc1	n	n	n	n	20.6µM	16.4µM
OC[C@@H]1[C@@H](c2ccc(Cl)cc2)C(c2cccc(Cl)c2)=NN1c1ccccc1	n	28µM!	40µM!	n	21µM	13µM
CN(CC(=O)N1CCN(c2ccccc2)CC1)C1CCCc2ccccc21 (configuration not stated)	n	n	n	n	n	u
O=C(NC1CCCCC1)C(c1ccncc1)N(Cc1ccc2c(c1)OCO2)C(=O)c1cnsn1 (configuration not stated)	n	n	n	n	u	u

Source: PubChem
